Here are results for 40 compounds from PubChem BioAssay (NCI).

The structures appear in SMILES notation. This is part of a sample that, as a whole, favours compounds with a hit. Of some 83,000 tested, about 20% had one in any assay.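 Note: values are percent growth. 100 is the growth of untreated cells, values between 100 and 0 indicate rising inhibition; between -100 and 0 indicates cell death.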 Activity calls are given as the source filed them.

The test system of the experiment is A498 renal. The experiment in a line: NCI-60 one-dose screen, 48 h (100 = growth as untreated, 0 = no growth, -100 = all killed). Conditions: 10 µM unless noted. The protocol: Growth inhibition of the A498 human tumor cell line is measured as a screen for anti-cancer activity. Cells are grown in 96 well plates and exposed to the test compound for 48 hours. Compounds are tested at a single concentration, which is 10^-5 M for most compounds. The reported endpoint is percent growth (GI% or GIPRCNT), where numbers from 0 - 100% represent growth inhibition, and numbers from -100% - 0 represent cell death. For example, a value of 40 represents 60% growth inhibition. A value of 0 means no net growth occurred over the course of the experiment. A value of -40 indicates 40% of cells at the beginning of the experiment died by the end of the experiment. A value of -100 means all cells are dead at the end of the experiment.
NCI-60 Human Tumor Cell Lines Screen was performed using the standard one-dose NCI protocol, which is described in more detail at https://dtp.cancer.gov/discovery_development/nci-60/default.htm.
Compounds with GIPRCNT values below 10 were considered active. Activity score was based on GIPRCNT using the following formula: […]
Score is 0 for GIPRCNT values of 100 or above, 50 for GIPRCNT values of 0, and 100 for GIPRCNT values of -100.
For the compound `CCN(CC)c1ccc(N=O)cc1`, the growth is 100% (inactive).

For the compound `CC1=NC2=CC=CC3=NC(C(Cl)(Cl)Cl)=NC(=N1)N23`, the growth was 81.9% (inactive). Turning to `CCOC(=O)c1cc(C(=O)c2cc(OC)c(OC)c(OC)c2)n2c1ccc1ccccc12`, the growth was -10.9% (active).

In the case of `O=C1NC(=C(Cl)Cl)/C(=N/S(=O)(=O)N2CCC(C3(C(F)(F)F)N=N3)CC2)N1`, the growth was 94.9% (inactive). For `CN1CCN(CCCOc2ccc3nc(Nc4ccc(Cl)c(C(F)(F)F)c4)ccc3c2)CC1`, the growth was 101% (inactive). For `N#Cc1c(Nc2ccccc2)nc2n(c1=O)-c1ccccc1Sc1ccccc1-2` the value was 90.2% (inactive).

`COc1cc(-c2nn(C(=O)NS(=O)(=O)c3ccccc3)cc2-c2ccncc2)ccc1Cl`: the growth was 60.3% (inactive). The value for `CC(NNC(C)c1ccccc1)c1ccccc1` (stereo not given) was 97.9% (inactive); that for `c1ccc(-c2nc(N3CCNCC3)c3nc(-c4ccccc4)oc3n2)cc1` was 80.6% (inactive).

Consider `C=C1CCC2C(C)(CO)C(O)CCC2(C)C1C/C=C1/C(=O)OCC1O/C=C/c1ccccc1` (stereo not given), for which the growth was 86.4% (inactive).

As for `COc1ccc(C2=Nn3c(nnc3-n3nc(C)cc3C)SC2)cc1`, the growth was -8.89% (active). For `COC(=O)C(Sc1ccc(Cl)cc1)C1SC(=S)N(Cc2ccccc2)C1=O` (stereo not given) the value was 102% (inactive); for `N=C(N)c1ccc(-c2ccc(-c3ccc(-c4cccs4)s3)s2)cc1`, 20.6% (inactive); for `CN(C)c1cccc2c(S(=O)(=O)/N=C(\N)Nc3nc4ccccc4s3)cccc12`, 74.5% (inactive). For `COc1c2occc2c(OC)c2c(=O)c(-c3cc(-c4ccc(F)cc4)c(C#N)c(N)n3)c(C)oc12` the value was 25.7% (inactive).

On to `CCc1ccc(-c2ccc(=O)n(-c3ccc(S(N)(=O)=O)cc3)n2)cc1`, for which the growth was 40.3% (inactive).

Take `CNc1ccc(Br)c2c1C(=O)c1ccccc1C2=O`: the growth is 93.3% (inactive). Regarding `N/C(=N\S(=O)(=O)c1ccccc1)Nc1nc2ccccc2s1`, the growth is 118% (inactive).

Consider `COc1cc2c(cc1OCCCCCn1c3ccccc3c3ccccc31)N=C[C@@H]1CCCN1C2=O`, for which the growth was -51.8% (active).

As to `C=C1CCC2C3(C)COC(c4c(OC)cccc4OC)OC3CCC2(C)C1C/C=C1/C(=O)OCC1O` (stereo not given), the growth is 102% (inactive).

Consider `C=C(C)[C@@H]1CC[C@]2(C(=O)N3CCNCC3)CC[C@]3(C)[C@H](CC[C@@H]4[C@@]5(C)C/C(=C/c6ccncc6)C(=O)C(C)(C)[C@@H]5CC[C@]43C)[C@@H]12`, for which the growth was 111% (inactive).

Take `COc1ccc(/C=C/c2c(C(C)=O)c(C)nc3ccccc23)cc1`: the growth was 72.8% (inactive). For `COc1ccc(NC(=O)CSc2nc(-c3ccc(OC)c(OC)c3)cc(-c3cc(OC)c(OC)c(OC)c3)n2)cc1` the value was 99.8% (inactive); for `COc1ccc(-c2ccc(C)n2-c2ccc(-c3nc4ccccc4s3)cc2)cc1`, 65.7% (inactive); for `Nc1cc2c([nH]c[n+]2CC#CCCl)c(SCC#CCCl)n1`, -52.1% (active).

As to `COc1ccc(-c2cnoc2-c2ccc(OC)cc2O)cc1`, the growth was 7.36% (active). In the case of `CC(C)OC(=O)N1CCOCC1`, the growth was 90.3% (inactive). The value for `COc1ccc(C2CC(c3ccc(OC)cc3OC)=NN2c2ccc(S(N)(=O)=O)cc2)cc1` (stereo not given) was 102% (inactive); that for `Nc1cc2c(cc1C(=O)c1cccc(F)c1)OCCO2` was 96.5% (inactive); that for `O=S(=O)(c1ccc(OCCO)cc1)c1ccc(OCCO)cc1` was 107% (inactive). `COc1cc2c(cc1O)CCN1C[C@@H](CC(C)C)[C@@H](O)C[C@@H]21`: the growth is 107% (inactive).

Turning to `CNC(=S)NNC(=O)C1CC1`, the growth was 109% (inactive). For `N=C(N)c1ccc(-c2ccc(-c3ccc4ccccc4c3)s2)cc1` the value was 91.3% (inactive). For `c1cc(C2=N[C@@H]3c4ccccc4C[C@@H]3O2)nc(C2=N[C@@H]3c4ccccc4C[C@@H]3O2)c1` the value was 102% (inactive). For `Oc1ccc2cc(Br)ccc2c1-c1c(O)ccc2cc(Br)ccc12` the value was 72% (inactive). Turning to `COc1cc(/C=C/C(=O)c2cccc(-n3cc(-c4cc(OC)c(OC)c(OC)c4)[nH]c3=O)c2)cc(OC)c1OC`, the growth was 76.4% (inactive). The value for `COc1ccc(-c2c(N)n[nH]c2-c2cc(OC)c(OC)c(OC)c2)cc1` was -3.53% (active). The value for `O=C(O)COc1ccc(-c2cssc2=S)cc1` was 88.2% (inactive); that for `CCCCN(CCCC)c1ccc(C(=N)c2ccc(N(CCCC)CCCC)cc2)cc1` was -25.7% (active); that for `CCCCCCCCCCCCNC(=O)[C@H]1CSC(c2cc(Br)cs2)N1` (stereo not given in full) was 76.8% (inactive).
